Screening results as filed in PubChem.
Hits are enriched below; roughly 32% of the tested compounds scored in any of these assays.
CYP2C9 activ – activators of human CYP2C9. recombinant CYP2C9, luciferin-H conversion, luminescence; stronger effect = higher value; factor 1 = untreated enzyme, 0 = blocked. activation factor at 5 µM. actives 1.4% (n = 96,000). AID 1024;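 active = activation factor of 2 or more for CYP2C9 at a 5 µM dose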;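 also: 0 = sulfaphenazole-blocked wells and 1 = vehicle-only wells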
PostGolgi ctrl – growth of the yeast control strain, post-Golgi counter-screen; efflux-deficient yeast background strain, growth absorbance A615, 16 h; inhibition, % at 10 µM; actives 5% (n = 98,000); AID 738
CYP2C19 inhib – human CYP2C19 inhibition | CYP2C19 Supersomes, luciferin-H EGE luminescence, 30 min | P33261 | actives 21% (n = 96,000) | inhibition, % at 5 µM;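 active = CYP2C19 inhibition above a set limit at 5 µM in the primary screen, cut at about 50% in these data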;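 also: plate controls were negative control wells for no effect and 2.5 mM tranylcypromine positive control for full effect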
Target sequence (P33261 whole entry, looked up): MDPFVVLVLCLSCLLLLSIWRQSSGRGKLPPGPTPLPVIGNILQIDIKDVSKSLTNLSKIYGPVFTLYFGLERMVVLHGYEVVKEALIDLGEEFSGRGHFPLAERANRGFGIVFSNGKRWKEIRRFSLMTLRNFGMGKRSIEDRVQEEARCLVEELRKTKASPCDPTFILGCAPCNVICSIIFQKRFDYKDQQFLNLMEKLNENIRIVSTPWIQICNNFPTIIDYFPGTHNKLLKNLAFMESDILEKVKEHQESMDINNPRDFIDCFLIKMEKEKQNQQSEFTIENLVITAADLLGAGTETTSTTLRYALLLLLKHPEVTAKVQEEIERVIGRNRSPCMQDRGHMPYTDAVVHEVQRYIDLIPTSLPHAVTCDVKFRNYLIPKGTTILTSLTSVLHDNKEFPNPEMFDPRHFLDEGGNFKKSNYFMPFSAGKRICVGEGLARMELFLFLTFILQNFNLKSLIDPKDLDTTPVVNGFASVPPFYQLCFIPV
CYP2C9 inh – blocks human cytochrome P450 2C9. P11712. CYP2C9 Supersomes, luciferin-H conversion, luminescence. inhibition, % at 5 µM. actives 20% (n = 96,000);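 active = blocking of liver enzyme CYP2C9 beyond about 50% at 5 µM, limit read from the data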
PostGolgi yeast – growth inhibition of a yeast mutant, post-Golgi transport screen; actives 0.9% (n = 98,000); inhibition, % at 10 µM; post-Golgi transport phenotypic cell assay;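 also: yeast cells grown in 1536-well plates; yeast grown about 18 h at 30C before absorbance read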
CYP2C19 activ – activators of human cytochrome P450 2C19; activation factor at 5 µM; AID 1025; recombinant CYP2C19, luciferin-H EGE luminescence; stronger effect = higher value; 0 = fully inhibited enzyme, 1 = untreated enzyme; P33261; 96,000 tested, under 10 active;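 active = activation factor of at least 2 at 5 µM in the primary screen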;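 also: 0 = wells with 2.5 mM tranylcypromine and 1 = vehicle-only wells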
The depositor's hits bear a star; / = no result given. Rule as the data show it, unless noted: active = inhibition above about 30%; inactive = the rest.

SMILES | CYP2C9 activ | PostGolgi ctrl | CYP2C19 inhib | CYP2C9 inh | PostGolgi yeast | CYP2C19 activ
CC(=O)Nc1ccc2c(c1)nc(CCN1CCN(C)CC1)n2C | 1.1 | 3 | -10 | -12 | 0 | 1.1
COc1ccc(C2CC(c3cccs3)=NN2c2nc(-c3ccccc3)cs2)cc1OC (stereo not drawn) | 0.3 | 5 | 86* | 74* | -7 | 0.1
CC(C)c1cc(Br)ccc1OCCCN1C(=O)NC(C)(C)C1=O | 0.2 | 38* | 92* | 78* | -4 | 0.1
CCN(CC)S(=O)(=O)c1ccc(NC(=O)COC(=O)CN2C(=O)c3ccccc3C2=O)cc1 | 0.2 | 8 | 33 | 81* | 0 | 0.7
O=C(C1CCN(S(=O)(=O)N2CCOCC2)CC1)N1CCOCC1 | 1 | 31* | -9 | -4 | 0 | 1.1
Cc1ccc(C)c(NC(=O)CSc2nnc(-c3ccncc3)n2N)c1 | 0.1 | 11 | 60* | 92* | 17 | 0.4
CC(C)(C)c1ccc(C(=O)N2CCC(C(=O)NCc3ccncc3)CC2)cc1 | 0.4 | -10 | 39 | 55* | -6 | 0.6
C=CCn1c(SCc2ccc3nonc3c2)nnc1-c1cccs1 | 0.2 | 8 | 99* | 76* | -6 | 0
CCS(=O)(=O)c1ccc2c(c1)N(S(C)(=O)=O)CC(C(=O)NCCOC)O2 (stereo not drawn) | 1 | 8 | 16 | 4 | 1 | 0.8
CCC(Sc1nc2c(cnn2-c2ccc(Cl)cc2)c(=O)[nH]1)C(=O)OC (stereo not drawn) | 0.7 | 3 | 4 | 29 | -14 | 1
CC(=O)Nc1ccc(-c2nnc(SCc3ccccc3C#N)n2C)cc1 | 1 | 2 | -16 | 2 | 3 | 1.2
COc1ccc(Cn2nnnc2C(c2ccccc2Cl)N2CCN(C3CCCC3)CC2)cc1 (stereo not drawn) | 0.7 | 14 | 78* | 33 | 16 | 0.2
COC(=O)c1ccc(/C=N\N2CCN(Cc3ccc(C)cc3)CC2)cc1 | 1.1 | -12 | -14 | -6 | 0 | 1.1
O=C(COC(=O)c1ccco1)Nc1nc2ccccc2s1 | 0.7 | 15 | 33 | 35 | -2 | 0.7
O=C(Cn1nc(C(F)(F)F)c2c1CCCC2)NCc1ccco1 | 2.1* | 6 | 56* | -107 | -3 | 0.4
O=C1c2ccccc2S(=O)(=O)N1CC(O)COc1ccc(Cl)cc1 (stereo not drawn) | 0.3 | 6 | 100* | 67* | 3 | 0
COC(=O)c1sc(N2C(=O)C(O)=C(C(=O)c3ccc(C)o3)C2c2ccc(F)cc2)nc1C (stereo not drawn) | 0.2 | 15 | 25 | 80* | -4 | 0.7
O=C(CCCN1C(=O)c2ccccc2C1=O)Nc1c2c(nc3c1CCC3)CCC2 | 0.4 | -1 | -4 | 63* | 1 | 1
COc1ccc(OCC(=O)Nc2cccc(C(C)=O)c2)cc1 | 0.5 | 4 | 67* | 51* | -4 | 0.3
CCCOc1ccc2c3c(c(=O)oc2c1OCCC)CCCC3 | 1.2 | 56* | 30 | -17 | -5 | 0.7
COc1ccc(-c2nn(CC(=O)N3CCCCC3)c(=O)c3ccccc23)cc1 | 0.6 | -1 | -4 | 43 | -3 | 1
COc1ccc2nc(NC(=O)c3cccc(OCc4c(C)noc4C)c3)sc2c1 | 0.8 | 33* | 10 | 17 | 18 | 0.9
COc1ccc(C(=O)Nc2nc3ccccc3[nH]2)cc1S(=O)(=O)N1CCCC1 | 0.9 | 7 | 8 | 14 | 2 | 0.9
O=S(=O)(c1ccc(S(=O)(=O)N2CCN(Cc3ccccc3)CC2)cc1)N1CCOCC1 | 0.9 | -4 | -3 | 6 | -2 | 1
O=C(NCc1ccco1)C1CCCN(S(=O)(=O)c2ccc(Cl)cc2)C1 (stereo not drawn) | 1.4 | -2 | 22 | -38 | 15 | 0.8
SMILES | CYP2C9 activ | PostGolgi ctrl | CYP2C19 inhib | CYP2C9 inh | PostGolgi yeast | CYP2C19 activ
O=S(=O)(c1ccc(Cl)cc1)c1cnc(-c2cccnc2)nc1-c1ccccc1 | 0.6 | 12 | 52* | 40 | 1 | 0.5
CCNC(=O)N1CCOCC1 | 1 | -5 | 0 | 5 | -6 | 1
O=C(O)c1ccc(C(=O)Nc2cccc(NC(=O)C3CCCO3)c2)cc1 (stereo not drawn) | 1 | 8 | -3 | 1 | 4 | 1
C=CCSc1nc2nc(C)cc(C)n2n1 | 1.2 | -5 | -7 | -21 | -4 | 1.1
Cc1ccc(N(c2ncnc(N)c2[N+](=O)[O-])C2CCCCC2)cc1 | 0.6 | 20 | 7 | 43 | 0 | 0.9
Cc1cc(C)nc(N(C#N)Cc2cccc3ccccc23)n1 | 2.9* | 27 | 59* | -194 | 2 | 0.4
Cc1nn2c(-n3ccnc3)c3c(nc2c1-c1ccccc1)CCC3 | 0.4 | 81* | 96* | 63* | 74* | 0
CCOc1ncccc1C(=O)OCC(=O)c1cccs1 | 0.6 | 5 | 24 | 43 | 5 | 0.8
COc1ccc(C(=O)NCCn2ccc3ccccc32)c(OC)c1 | 1 | / | 100* | 5 | / | 0
CCn1c(SCC(=O)O)nnc1-c1cc2c(C)nn(-c3ccccc3)c2s1 | 1 | 0 | -6 | 3 | 9 | 1.1
Nc1nc(-c2ccc(Cl)cc2Cl)cn1N | 0.9 | 15 | 20 | 9 | -5 | 0.8
N=c1c(C(=O)NCc2ccc(F)cc2)cc2c(=O)n3ccccc3nc2n1Cc1cccnc1 | 0.8 | -5 | 7 | 20 | -2 | 0.9
CCOc1cc(/C=N/NC(N)=S)cc(Br)c1OCc1ccccc1C | 1 | 67* | 3 | 4 | 3 | 1
COc1cc(OC)nc(NC(=O)CSc2nc3ccccc3o2)n1 | 1.2 | -4 | 86* | -19 | -1 | 0.1
CCOC(=O)CC1ON(C)C(=O)N1c1ccc(Cl)cc1Cl (stereo not drawn) | 0.5 | 25 | 99* | 46 | -11 | 0
COc1ccc(CNC(=O)c2cc(C3CC3)on2)cc1 | 0.8 | 33* | 81* | 21 | -6 | 0.2
Cc1cc(NC(=O)Cn2nc(C(F)(F)F)c3c2CCC3)no1 | 1 | 11 | -1 | 2 | -2 | 1
O=S(=O)(c1ccc2nc(COc3ccccc3)[nH]c2c1)N1CCOCC1 | 1.1 | 10 | -19 | -8 | 1 | 1.2
Cc1ccc(/C=C(/C#N)c2nc(CCN3C(=O)c4ccccc4C3=O)cs2)cc1 | 0.5 | 16 | 53* | 51* | 0 | 0.5
c1ccc(COCCN2CCN(CCOCc3ccccc3)CC2)cc1 | 1 | 6 | 57* | 0 | 1 | 0.4
Cc1ccc(Cl)cc1NC(=O)N[C@@H](C)C(=O)O | 1.2 | 2 | -18 | -16 | -3 | 1.2
CC(=O)N1N=C(c2ccc(Cl)cc2)OC1c1ccc(C(C)C)cc1 (stereo not drawn) | 0.8 | 15 | 55* | 22 | 3 | 0.5
CN(CCCNC(=O)C1CCCN(S(=O)(=O)c2cnc[nH]2)C1)c1ccccc1 (stereo not drawn) | 0.2 | 14 | 89* | 77* | -10 | 0.1
O=C(/C=C/c1ncc(C(F)(F)F)cc1Cl)OCc1ccccc1 | 1.2 | 3 | -8 | -19 | 19 | 1.1
Cc1cccc(OCCOC(=O)C2CCN(S(=O)(=O)c3cccs3)CC2)c1 | 0.3 | 21 | 47 | 65* | -1 | 0.5
